± gives the standard deviation.
system: MILI (PIWIL2) piRISC loaded with L1MC piRNA (26 nt); experiment: pre-steady-state target cleavage rate (min^-1); guide: L1MC piRNA 5'p-UAACUAAAUACUAUGCAAGCUGUAGG; higher = faster piRNA-guided slicing of the target; settings: auxiliary factor: 500 nM mouse GTSF1;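 note: 1 nM active piRISC with 0.1 nM target library at 33 °C single turnover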
How it was run: (§1)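 In HEPES–potassium acetate buffer at 33 °C, […] transcribed, DNA-blocked target RNA library was mixed with 1 nM active affinity-purified piRISC carrying one synthetic guide, with or without 500 nM GTSF1 partner protein, for 0–8 or 0–960 min. Uncleaved targets were sequenced and normalised to depth and to weakly complementary targets; three trials were pooled and k3 was capped at 0.0001 min^-1. The pre-steady-state cleavage rate followed from a burst-and-steady-state fit.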

Sequence | pre-steady-state target cleavage rate
UCCUGGUACAAGCUUGCAUAGUAUUUAGUUA | 0.196 ± 0.024
UCCUGCUACAGCUUGCAUAGUAUUUACGUUA | 0.21 ± 0.023
UCCUCCUACAGCUUGCAUAGUUUUAGUUA | 0.0249 ± 0.0085
UCCUCCUACAGCUUGCAUUGUAUUUAGUAA | 0.182 ± 0.02
UCCUCCUACAGCUUGCAAUGUAUUUAGUUA | 0.101 ± 0.015
UCCUGGAUGUCCUCUGCAUAGUAUUUAGUUA | 0.0405 ± 0.0082
UCCUGCUAGAGCUAGCAUAGUAUUUAGUUA | 0.237 ± 0.031
UCCUGGAUCAGCAUGCAUAGUAUUUAGUAA | 0.246 ± 0.012
UCCUCCAACAGCUUGCUUAGUAUUUAGUUA | 0.262 ± 0.017
UCCUGGAUGUCGAUGCAUAGUAUUUAGUUUA | 0.0871 ± 0.014
UCCUGCUACACCUUGCAUAGUAAUUAGUUA | 0.157 ± 0.026
UCCUGGAUCAGCUUGCAUAGUAUGUAGUUA | 0.202 ± 0.018
UCCUGGAUCGGCUUGCAUAGUAUUUAGUUA | 0.261 ± 0.016
UCCUCCUACAGCUUGCUUAGUAUUUAGUUA | 0.275 ± 0.015
UCCUGGAUCACUUGCAUAGUAUUUAGUUA | 0.214 ± 0.018
UCCUGCUACAGCUUGCAAAGUAUUUUGUUA | 0.139 ± 0.026

same assay, conditions: auxiliary factor: none (no GTSF1)

Sequence | pre-steady-state target cleavage rate
UCCUGCUACAGGUUGCAUAGUAUUUAGUAA | 0.0054 ± 0.0028
UCCUGCUACAGCUUGCAUAGUACUUAGUUA | 0.00719 ± 0.0026
UCCUGGUACAGCUUGCAUAGUAUUUAGAUA | 0.00493 ± 0.0028
UCCUGGAUGUCGUUCGCAUAGUAUUUAGUUA | 0.00567 ± 0.0028
UCCUGGAUGUCCUUGCAUAGUAUUUAAGUUA | 0.00879 ± 0.0027
UCCUGGAACAGCUUGCAUAGUAUUAGUUA | 0.0037 ± 0.0023
UCCUGGAUCAGCUUGCAUAGUAAUAAGUUA | 0.00409 ± 0.0028
UCCUGGAUGUCCGUGCAUAGUAUUUAGUUA | 0.00675 ± 0.0027
UCCUGGAUGUCCUUGCAUAGUCUUUAGUUA | 0.00468 ± 0.0022
UCCUGCUACAGCUUGCAUAGUAUUUUAGUUA | 0.0106 ± 0.0025
UCCUGGUACAGCUUGCCUAGUAUUUAGUUA | 0.00843 ± 0.0026
UCCUGGUACAGCUUGCAUCGUAUUUAGUUA | 0.00985 ± 0.0037
UCCUGGAACACUUGCAUAGUAUUUAGUUA | 0.00651 ± 0.0021
UCCUGGUACAGCUGCAUAGUAUUUAGUUA | 0.0103 ± 0.0029
UCCUCGUACAGCUUGCAUAGUAUUAAGUUA | 0.00547 ± 0.0019
UCCUGGAACUCCUUGCAUAGUAUUUAGUUA | 0.00487 ± 0.0017
UCCUCCUACAGCUUGCAUAGUAUAAAGUUA | 0.00301 ± 0.0023
UCCUGGAUGUGCUCUGCAUAGUAUUUAGUUA | 0.0108 ± 0.0039
UCCUGGAUCAGCUUGCAUAAUAUUUAGUUA | 0.00396 ± 0.0026
UCCUCCUACACGCUUGCAUAGUAUUUAGUUA | 0.00734 ± 0.0025

Sequence | pre-steady-state target cleavage rate
UCCUCCAACAGCUUGCAUUGUAUUUAGUUA | 0.00746 ± 0.0023
UCCUGGAUGUGCCUUGCAUAGUAUUUAGUUA | 0.00996 ± 0.0032
UCCUGGAUGUCCUUGCACAGUAUUUAGUUA | 0.00389 ± 0.0023
UCCUGGUACAGCUUGACAUAGUAUUUAGUUA | 0.00764 ± 0.0035
UCCUGGUACAAGCUUGCAUAGUAUUUAGUUA | 0.0121 ± 0.0042
UCCUGCUACAGCUUGCAUAGUAUUUACGUUA | 0.00615 ± 0.0025
UCCUCCUACAGCUUGCAUAGUUUUAGUUA | 0.0026 ± 0.0026
UCCUCCUACAGCUUGCAUUGUAUUUAGUAA | 0.00398 ± 0.002
UCCUCCUACAGCUUGCAAUGUAUUUAGUUA | 0.00693 ± 0.0023
UCCUGGAUGUCCUCUGCAUAGUAUUUAGUUA | 0.00562 ± 0.0033
UCCUGCUAGAGCUAGCAUAGUAUUUAGUUA | 0.00417 ± 0.0027
UCCUGGAUCAGCAUGCAUAGUAUUUAGUAA | 0.00355 ± 0.0026
UCCUCCAACAGCUUGCUUAGUAUUUAGUUA | 0.0066 ± 0.0021
UCCUGGAUGUCGAUGCAUAGUAUUUAGUUUA | 0.0069 ± 0.0031
UCCUGCUACACCUUGCAUAGUAAUUAGUUA | 0.00684 ± 0.002
UCCUGGAUCAGCUUGCAUAGUAUGUAGUUA | 0.00457 ± 0.0024
UCCUGGAUCGGCUUGCAUAGUAUUUAGUUA | 0.0131 ± 0.0022
UCCUCCUACAGCUUGCUUAGUAUUUAGUUA | 0.00811 ± 0.0021
UCCUGGAUCACUUGCAUAGUAUUUAGUUA | 0.0066 ± 0.0022
UCCUGCUACAGCUUGCAAAGUAUUUUGUUA | 0.00325 ± 0.0025

system: EfPiwi piRISC loaded with L1MC piRNA (26 nt); experiment: pre-steady-state target cleavage rate (min^-1); auxiliary factor: 500 nM Ephydatia muelleri Gtsf1; guide: L1MC piRNA 5'p-UAACUAAAUACUAUGCAAGCUGUAGG; MIWI and MILI are mouse PIWI proteins and EfPiwi is from a freshwater sponge; tags in brackets are library labels; higher = faster piRNA-guided slicing of the target; settings: not given
How it was run: as §1

Sequence | pre-steady-state target cleavage rate
UCCUGCUACAGGUUGCAUAGUAUUUAGUAA | 0.00478 ± 0.0019
UCCUGCUACAGCUUGCAUAGUACUUAGUUA | 0.00608 ± 0.0018
UCCUGGUACAGCUUGCAUAGUAUUUAGAUA | 0.00705 ± 0.0034
UCCUGGAUGUCGUUCGCAUAGUAUUUAGUUA | 0.00486 ± 0.0031
UCCUGGAUGUCCUUGCAUAGUAUUUAAGUUA | 0.0217 ± 0.0093
UCCUGGAACAGCUUGCAUAGUAUUAGUUA | 0.00229 ± 0.0021
UCCUGGAUCAGCUUGCAUAGUAAUAAGUUA | 0.00234 ± 0.0018
UCCUGGAUGUCCGUGCAUAGUAUUUAGUUA | 0.00483 ± 0.0024
UCCUGGAUGUCCUUGCAUAGUCUUUAGUUA | 0.00326 ± 0.0014
UCCUGCUACAGCUUGCAUAGUAUUUUAGUUA | 0.00822 ± 0.0026
UCCUGGUACAGCUUGCCUAGUAUUUAGUUA | 0.00475 ± 0.0026
UCCUGGUACAGCUUGCAUCGUAUUUAGUUA | 0.00642 ± 0.0025
UCCUGGAACACUUGCAUAGUAUUUAGUUA | 0.0107 ± 0.0034
UCCUGGUACAGCUGCAUAGUAUUUAGUUA | 0.00843 ± 0.0034
UCCUCGUACAGCUUGCAUAGUAUUAAGUUA | 0.00547 ± 0.0018
UCCUGGAACUCCUUGCAUAGUAUUUAGUUA | 0.0352 ± 0.009
UCCUCCUACAGCUUGCAUAGUAUAAAGUUA | 0.00527 ± 0.0031
UCCUGGAUGUGCUCUGCAUAGUAUUUAGUUA | 0.00925 ± 0.0031
UCCUGGAUCAGCUUGCAUAAUAUUUAGUUA | 0.0108 ± 0.0031
UCCUCCUACACGCUUGCAUAGUAUUUAGUUA | 0.00856 ± 0.003

Sequence | pre-steady-state target cleavage rate
UCCUCCAACAGCUUGCAUUGUAUUUAGUUA | 0.0205 ± 0.0058
UCCUGGAUGUGCCUUGCAUAGUAUUUAGUUA | 0.0886 ± 0.031
UCCUGGAUGUCCUUGCACAGUAUUUAGUUA | 0.00454 ± 0.0024
UCCUGGUACAGCUUGACAUAGUAUUUAGUUA | 0.0102 ± 0.003
UCCUGGUACAAGCUUGCAUAGUAUUUAGUUA | 0.0481 ± 0.014
UCCUGCUACAGCUUGCAUAGUAUUUACGUUA | 0.00429 ± 0.002
UCCUCCUACAGCUUGCAUAGUUUUAGUUA | 0.00276 ± 0.0023
UCCUCCUACAGCUUGCAUUGUAUUUAGUAA | 0.00648 ± 0.0029
UCCUCCUACAGCUUGCAAUGUAUUUAGUUA | 0.0107 ± 0.0042
UCCUGGAUGUCCUCUGCAUAGUAUUUAGUUA | 0.00412 ± 0.003
UCCUGCUAGAGCUAGCAUAGUAUUUAGUUA | 0.00618 ± 0.0016
UCCUGGAUCAGCAUGCAUAGUAUUUAGUAA | 0.00497 ± 0.0029
UCCUCCAACAGCUUGCUUAGUAUUUAGUUA | 0.0148 ± 0.0053
UCCUGGAUGUCGAUGCAUAGUAUUUAGUUUA | 0.00642 ± 0.0029
UCCUGCUACACCUUGCAUAGUAAUUAGUUA | 0.00647 ± 0.0028
UCCUGGAUCAGCUUGCAUAGUAUGUAGUUA | 0.0171 ± 0.0042
UCCUGGAUCGGCUUGCAUAGUAUUUAGUUA | 0.0523 ± 0.0092
UCCUCCUACAGCUUGCUUAGUAUUUAGUUA | 0.0424 ± 0.012
UCCUGGAUCACUUGCAUAGUAUUUAGUUA | 0.0567 ± 0.014
UCCUGCUACAGCUUGCAAAGUAUUUUGUUA | 0.00625 ± 0.0028

— the supplement of paper PMC10338343
